# Source: PubChem
# NS1 inh: blocks influenza NS1 protein function. Potency, µM (doses to about 46.1 µM), without a hit: at the highest dose activity, positive = more growth. 0.4% of 270,000 active. AID 2326; note: potency is the fitted concentration of half-maximal effect; actives are rising curves; nearly all actives have a fitted effect of over 50% in size
#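 Compounds were scored for reversing the slow growth caused by influenza A NS1 in S. cerevisiae, measured by optical density at 600 nm. Assay medium contained 2% galactose at pH 6.0; NS1-free yeast of the same strain were the positive control.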
# LmPK inh: blocks Leishmania mexicana pyruvate kinase activity. purified LmPK, Kinase-Glo ATP luminescence, 1 h. 0.37% of 290,000 active. AID 1721. Potency, µM (highest dose often 57.5 µM), without a hit: top-dose activity change, negative = inhibition, most hits filed as inhibitors; active = well fitted curve in the direction sought with a large enough effect; inconclusive = small, poorly fitted or top-dose-only effect, or another doubt; inactive = no such curve, though single readings can be large; an effect the other way counts as inactive or inconclusive; note: potency is the fitted concentration of half-maximal effect; % is set by controls: 0 for no effect and ±100 for the full control effect
# Target sequence (Q27686 whole entry, looked up): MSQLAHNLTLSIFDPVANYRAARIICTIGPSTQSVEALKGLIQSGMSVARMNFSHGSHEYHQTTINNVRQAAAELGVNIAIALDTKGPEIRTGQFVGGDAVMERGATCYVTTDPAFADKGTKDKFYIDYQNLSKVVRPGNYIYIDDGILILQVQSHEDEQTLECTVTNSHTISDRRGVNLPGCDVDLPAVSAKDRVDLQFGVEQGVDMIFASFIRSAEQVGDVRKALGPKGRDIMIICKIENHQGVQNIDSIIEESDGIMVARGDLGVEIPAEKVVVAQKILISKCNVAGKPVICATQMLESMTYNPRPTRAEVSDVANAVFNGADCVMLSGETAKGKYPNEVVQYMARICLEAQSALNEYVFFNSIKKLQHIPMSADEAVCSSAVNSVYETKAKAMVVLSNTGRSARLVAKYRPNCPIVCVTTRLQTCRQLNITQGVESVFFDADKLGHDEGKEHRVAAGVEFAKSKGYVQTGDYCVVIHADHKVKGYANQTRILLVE
#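 qHTS format; LmPK 0.1 nM; substrates PEP 0.5 mM and ADP 0.1 mM. One-hour room-temperature incubation, then coupled luciferase luminescence; 0.5 nM enzyme wells mark activation.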
# SARS PLpro yeast: blocks SARS-CoV papain-like protease in a yeast assay; S. cerevisiae expressing SARS-CoV PLpro, growth rescue; 0.19% of 330,000 active; Potency, µM (highest dose often 32.9 µM), for inactives: at the top dose activity, positive = growth rescue, hits mostly activators; note: potency is the fitted concentration of half-maximal effect; 0% is about no effect; nearly all actives have a fitted effect of over 55% in size
# Shiga inhibitor: Shiga toxin inhibition. AID 2315. 9.2% of 290,000 active. Vero cells, Shiga toxin protein synthesis inhibition reporter. inhibition, % at 38.7 µM; in the data active = inhibition mostly above about 28%, no sharp cut-off; inactive = mostly below about 43%; note: 0% is about no effect
# Cycloheximide cs: counter-screen for Shiga toxin inhibitors: cycloheximide protein synthesis inhibition; cell reporter, cycloheximide protein synthesis inhibition counterscreen; AID 2314; 12% of 300,000 active; max response, %; in the data active = max response mostly above about 13%, no sharp cut-off; inactive = mostly below about 14%; note: read at 38.3 µM for the half of the compounds with a filed dose; 0% is about no effect
# Tb PYK inh: blocks Trypanosoma brucei pyruvate kinase | 0.12% of 410,000 active | Potency, µM (titrated, usually from 76.8 µM), inactives show at the top dose activity, negative = inhibition, most hits filed as inhibitors | AID 624173 | TbPYK enzyme, Kinase-Glo Plus ATP luminescence, 45 min | Q57TT1; active = well fitted curve in the direction sought with a large enough effect; inconclusive = small, poorly fitted or top-dose-only effect, or another doubt; inactive = no such curve, though single readings can be large; an effect the other way counts as inactive or inconclusive; note: potency is the fitted concentration of half-maximal effect; % is set by controls: 0 for no effect and ±100 for the full control effect; nearly all actives have a fitted effect of over 50% in size
#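 TbPYK + substrate in 50 mM TEA pH 7.2, 100 mM KCl, 10 mM MgCl2, 0.05% BSA, 0.01% Tween-20; cpd pinned; ADP 130 uM final; 45 min RT; Kinase-Glo Plus 10 min; luminescence endpoint.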
# Flu NS1 inh: validation of influenza NS1 protein function inhibitors. shares compounds with NS1 inh. activity change, negative = inhibition, % at 32.9 µM. 1,400 tested, under 10 active. AID 492980. influenza NS1 function cell assay, 15-point titration; note: 0% is about no effect
# PR8 titer: influenza virus titer reduction, NS1 project; shares compounds with NS1 inh; 30% of 95 active; virus titer (log TCID50), log10 TCID50 at 5 µM; AID 504647; MDCK infected influenza A/PR/8/34, virus titer TCID50; hits give low values; call rule not given here
# Starred values were filed as active, the others as inactive; i = inactive; ? = inconclusive; nt = not tested or not shown; ! = not confirmed by another sample; [ ] = remark or other dose. This excerpt belongs to a sample that is enriched for hits. Unless noted, calls come from the whole dose curve.
SMILES,NS1 inh,LmPK inh,SARS PLpro yeast,Shiga inhibitor,Cycloheximide cs,Tb PYK inh,Flu NS1 inh,others
CCOc1ccc(NC(=O)c2c(NC(=O)CNCCN3CCOCC3)sc3c2CCC3)cc1,2.8µM*,6%,3%,5,12,-9%,-18,
CCN(CCCNC(=O)c1cc2c(=O)n(C)c3ccccc3c2s1)Cc1ccccc1,nt,nt,nt,nt,nt,0%,nt,
CC1CC(C)CN(c2ccc(C(=O)NCc3ccc4c(c3)OCO4)cc2[N+](=O)[O-])C1 (stereo unspecified),10µM*,1%,12%,2,1,3%,-17,
Cc1cc2nc3c(=O)n(C4CCCCC4)c(=O)[nH]c3nc2cc1N,7.9µM*,-8%,18%,25,15,?,0,
COc1ccc(-c2nc(C#N)c(NCc3cccnc3)o2)cc1OC,9%,1%,-4%,-12,-3,-6%,nt,
Cc1[nH]c2ccccc2c1-c1cc(-c2cc(-c3c(C)[nH]c4ccccc34)nc(N)n2)nc(N)n1,-3%,nt,nt,nt,nt,nt,nt,
O=C(CSc1ccc(Cl)cc1)NC1=NN(c2ccccc2)C(=O)C1,11µM*,3%,-1%,-3,1,1%,24,
Cc1ccc2nc(N/N=C/c3ccccc3F)nc(-c3ccccc3)c2c1,6%,-2%,-20%,9,-3,3%,nt,
O=S(=O)(Nc1ccc(N2CCCCC2)cc1)c1ccccc1,?,2%,-23%,26,18*,-15%,?,
CCN(CC)S(=O)(=O)c1cccc(NC(=O)C2SC(=Nc3ccc(C)cc3C)C(C(=O)NC(C)COC)=C2N)c1 (stereo unspecified),13µM*,-1%,3%,18,3,-3%,22,
CCN(C(=O)c1cn(CC)c(=O)c2cc(OC)c(OC)cc12)c1ccccc1F,nt,nt,nt,nt,nt,-3%,nt,
Cc1c(/C=N/NC(=O)c2ccc(O)cc2)c2ccccn2c1C(=O)c1ccc(F)cc1,8.9µM*,3%,15%,9,1,0%,-8,
CCOC(=O)c1cn(Cc2ccccc2)nn1,1.4µM*,1%,-2%,-9,5,-2%,-7,
CC(C)OC(=O)/C(=C\c1ccc2c(c1)c1ccccc1n2C)NC(=O)c1ccccc1,10µM*,-3%,8%,67*,29*,1%,7,
Cc1c2ccncc2c(C)c2c1[nH]c1ccccc12,-31%,-1%,-4%,2,5,3%,nt,
CCOc1ccc(CC(=O)Nc2c(C(=O)c3ccc(Cl)cc3)oc3ccccc23)cc1OCC,nt,nt,nt,nt,nt,4%,nt,
CN(CC(=O)Nc1ccc(F)c(F)c1F)C(=O)c1n[nH]c(=O)c2ccccc12,nt,nt,3%,nt,nt,1%,nt,
O=C1N=c2ccccc2=C1c1sc(NS(=O)(=O)c2ccccc2)nc1O,nt,-20%,1%,-4,12,-27%,nt,
COc1ccc(/C=N/NS(=O)(=O)c2ccccc2)cc1OC(=O)c1ccc(C)cc1,8.9µM*,8%,3%,-10,-1,5%,-5,
N/N=c1\sc2ccccc2n1-c1ccccc1,11µM*,-2%,-10%,-15,-1,2%,25,PR8 titer=8
O=C(Nc1ccccc1Cl)Oc1ccc2ccccc2c1,?,4%,1%,17,-1,nt,1,
O=C(COC(=O)c1cc(=O)c2ccccc2o1)Nc1c(F)c(F)c(F)c(F)c1F,nt,nt,-1%,nt,nt,-2%,nt,
Cc1cc2n(c1)CCn1c(C)ccc1-2,13µM*,-3%,2%,-9,-4,nt,-12,
O=C1C2C3C=CC(O3)C2C(=O)N1N=Cc1cccc2ccccc12 (stereo unspecified),nt,nt,nt,nt,nt,7%,nt,
COC(=O)C1=C(C(=O)OC)[C@@H]2N(C)c3ccc(OC)cc3[C@@]23C[C@@H](C(=O)OC)N(C(=O)c2cccs2)C3=N1,4%,-1%,0%,4,-2,-4%,nt,
SMILES,NS1 inh,LmPK inh,SARS PLpro yeast,Shiga inhibitor,Cycloheximide cs,Tb PYK inh,Flu NS1 inh,others
CCn1c(=O)cc(OCC(=O)NCc2ccccc2Cl)c2ccccc21,nt,nt,nt,nt,nt,-7%,nt,
C#CCCOC(=O)N1C2=NC(C(=O)OC)=C(C(=O)OC)[C@@H]3N(C)c4ccccc4[C@]23C[C@H]1C(=O)OC,2%,6%[11.5 µM],1%,-6,-2,2%,nt,
CC1CCN(S(=O)(=O)c2cn(CC(=O)Nc3ccc(F)cc3)c(=O)c3ccccc23)CC1,nt,nt,nt,nt,nt,-3%,nt,
O=C(Nc1ccc2c(c1)N(S(=O)(=O)c1cccs1)CCC2)c1c(F)cccc1F,nt,nt,-13%,nt,nt,2%,nt,
CCCC(=O)Nc1c(C(=O)OCC)[nH]c2ccccc12,-6%,0%,3%,-5,7,-2%,nt,
CC1(C)N=C(N)NC(=NCCCOc2ccc([N+](=O)[O-])cc2)N1,nt,nt,nt,nt,nt,4%,nt,
C[C@H]([C@H](C)N1CC(=O)NC(=O)C1)N1CC(=O)NC(=O)C1,nt,nt,nt,16,-5,nt,nt,
O=S(=O)(N/N=C/c1ccc2c(c1)OCCO2)c1ccccc1,?,0%,2%,60,20*,9%,3,
CC1=C(C(=O)N(C)C)CC(CC(=O)NC2CCCCC2)C(=O)N1Cc1ccccc1 (stereo unspecified),nt,nt,nt,nt,nt,0%,nt,
COc1ccc(COc2cc(-c3cccc(OC)c3)nc3ccc(N)cc23)cc1,4.5µM*,9%,3%,61*!,37*!,-4%,-4,
CC1=NN(c2ccc(C(=O)OC(C)C)cc2)C(=O)/C1=C\C=C\c1ccco1,11µM*,4%,?,12,3,0%,3,
Cc1nn2c(=O)[nH]cnc2c1Cl,nt,nt,nt,nt,nt,4%,nt,
C/C(=N\Nc1nc(C)cc(C)n1)c1ccc(N2CCOCC2)cc1,nt,3%,-1%,20,17,-11%,nt,
COc1ccc(C)c2sc(=NC(=O)C(C)C)n(C)c12,-59%,1%,-4%,-13,-3,3%,nt,
Clc1cccc(CN2CCC(Cc3ccccc3)CC2)c1,?,-5%,2%,-17,1,-14%,-2,
O=C1Cc2ccccc2C(=O)N1c1ccccc1,21%,1%,-2%,-1,-5,0%,nt,
O=C(CCCOc1ccc(Cl)cc1)N1CCOCC1,11µM*,-2%,-4%,30*,11,-9%,-21,
